# Experimental data: the supplement of paper PMC3334620
# In all, about 33,000 sequences were measured (“E-score (-0.5 to 0.5)”: median about -0.021, highest 2% from about 0.32 on). The sample as a whole holds a higher share of the highest values than the screen did.
# Biological target: T1, Zap1 (UniProt P47043)
# T1 sequence: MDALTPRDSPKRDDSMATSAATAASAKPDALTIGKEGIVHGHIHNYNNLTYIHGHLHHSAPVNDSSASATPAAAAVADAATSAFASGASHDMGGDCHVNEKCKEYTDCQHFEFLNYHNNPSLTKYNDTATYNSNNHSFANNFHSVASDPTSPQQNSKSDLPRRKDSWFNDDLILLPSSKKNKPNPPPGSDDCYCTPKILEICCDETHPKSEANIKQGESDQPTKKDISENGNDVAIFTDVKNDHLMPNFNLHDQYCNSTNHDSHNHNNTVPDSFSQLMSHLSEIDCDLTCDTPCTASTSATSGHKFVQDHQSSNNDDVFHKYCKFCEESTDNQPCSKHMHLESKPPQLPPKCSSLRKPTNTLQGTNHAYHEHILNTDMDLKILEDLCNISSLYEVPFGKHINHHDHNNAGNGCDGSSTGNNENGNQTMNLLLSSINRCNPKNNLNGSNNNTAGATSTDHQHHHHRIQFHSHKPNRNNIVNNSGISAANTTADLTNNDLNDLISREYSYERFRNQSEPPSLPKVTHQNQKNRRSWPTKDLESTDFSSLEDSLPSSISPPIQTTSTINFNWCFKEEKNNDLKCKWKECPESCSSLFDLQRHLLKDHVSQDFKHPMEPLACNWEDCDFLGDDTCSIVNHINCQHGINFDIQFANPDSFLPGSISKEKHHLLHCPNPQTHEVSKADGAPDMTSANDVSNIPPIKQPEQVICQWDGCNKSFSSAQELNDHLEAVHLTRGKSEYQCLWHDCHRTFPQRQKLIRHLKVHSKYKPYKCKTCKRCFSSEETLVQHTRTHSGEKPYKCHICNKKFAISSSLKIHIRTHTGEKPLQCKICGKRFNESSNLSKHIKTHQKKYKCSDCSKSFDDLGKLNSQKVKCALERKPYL
# Assay: PBM E-score (8-mer binding enrichment) (E-score (-0.5 to 0.5)); higher = stronger / more preferred TF binding
# Conditions: protein concentration: 200 nM; construct: GST-full length
# Experimental: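 Universal 'all 10-mer' protein binding microarrays (Agilent AMADID 015681) probed with GST-tagged S. cerevisiae TFs (full-length or DBD) made by in vitro transcription/translation (PURExpress), about 100-200 nM. Bound TF was detected with fluorescent anti-GST. Each ungapped 8-mer (which stands for itself and its reverse complement) is scored by the PBM enrichment score (E-score), a modified Wilcoxon-Mann-Whitney statistic from -0.5 to +0.5, computed with the Universal PBM Analysis Suite. Scale: above 0.35 generally sequence-specific binding.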
row,Sequence,PBM E-score
1,TCAGTGGA,-0.041
2,GCATACCC,0.344
3,CTGGCCGA,-0.318
4,AACTGTTG,-0.147
5,AACACCTA,0.0163
6,GGGTCATA,0.432
7,GATACTGC,-0.126
8,GGCTAGCC,-0.248
9,AACGGGTA,0.375
10,CGATGCCG,-0.11
11,CTAGTTCA,-0.00273
12,CCGCCCAC,0.0267
13,CCGTTTGC,0.0589
14,CCGGCCTC,-0.0295
15,GGAGGTTA,0.36
16,GACTCGGA,-0.237
17,AGGAACCC,0.104
18,ACATACGA,0.0717
19,CTGGTAAC,0.255
20,GTAATCAA,0.146
21,CAAGGTCG,0.263
22,GAGTCTTA,-0.368
23,TACCACTA,0.179
24,GCGCTATA,-0.105
25,CTACCGCA,0.00616

row,Sequence,PBM E-score
1,CTGTTATA,0.115
2,GGTATCAC,0.0481
3,CATCAAGG,0.0235
4,AACCTTCC,0.21
5,CCCATAAA,0.161
6,ACCATAAC,0.399
7,GATTCTAA,-0.0858
8,TCCCTCCA,-0.134
9,GCGGTTAC,0.452
10,CCAACTGC,-0.165
11,CAGAGATC,-0.134
12,AGGTGGGC,-0.0375
13,GGCGACAC,-0.0969
14,AAAACATA,0.0671
15,ATAGGTGA,0.0727
16,CTGCGCAC,-0.0749
17,CGCCACTA,-0.111
18,ACCATAAT,0.255
19,GATAACTA,0.231
20,CATGACCG,0.177
21,GCAGGCTA,-0.25
22,CTGGCCCA,-0.095
23,ACGGGTTC,0.0245
24,AGGGGTAC,0.398
25,AAAAAGGT,0.403

row,Sequence,PBM E-score
1,CGAATCGA,0.00445
2,GCAGGGGA,-0.177
3,TCCATTAA,0.13
4,ACCCCTAG,0.341
5,AATGACCC,0.3
6,CTCCTAAA,-0.147
7,TGGGGTAA,0.347
8,AGCAGAAT,0.0481
9,GGTTAGGA,0.296
10,CCAATGCA,-0.0366
11,CCAAGTTA,0.0627
12,ACGGTTTC,-0.0123
13,AGCACCCA,-0.0894
14,GGTGTCAC,0.0261
15,AAGTTACG,0.17
16,GGTAGTAC,0.248
17,GACCATAA,0.287
18,TACCTTAA,0.296
19,TACCTTGA,0.337
20,ACCACCCT,0.352
21,CGTTGTTA,0.102
22,AAGGTATT,0.199
23,ATACCCTC,0.323
24,ACCCCTCG,0.347
25,GAGTCACC,0.0467

row,Sequence,PBM E-score
1,CGGGTGAC,0.167
2,ATACCCCC,0.221
3,TATGGGGA,0.145
4,CCCAAGGA,0.00233
5,AGAAGAGA,-0.205
6,ACGTTGGG,-0.01
7,CGGTGCTC,0.123
8,CAGGTTGC,0.0972
9,CAATAACC,0.468
10,GACCTTAA,0.324
11,ACAAGAGA,-0.043
12,ACGCAACC,0.316
13,AGCTTTAT,-0.0486
14,AAGGGTAG,0.375
15,GATAACGA,0.00419
16,CCACAACA,0.109
17,AAGACCCC,0.323
18,AAGGTAGT,0.373
19,CGGTACAC,0.0303
20,CCTCAATC,0.158
21,ACGAAATG,0.0348
22,ATTAACAG,-0.102
23,CAGGTTCC,0.0995
24,AAGTTAGT,-0.0228
25,ACTATAGT,0.197

row,Sequence,PBM E-score
1,GAATAAGC,-0.182
2,AACCGGTA,0.0841
3,GCGGTTAA,0.356
4,ATACCCCA,0.383
5,CCGCAACA,0.162
6,TAACCCTA,0.462
7,ATCAACGC,-0.0956
8,GAGCTATA,-0.233
9,GAGACCTC,0.0168
10,CACCATTA,0.037
11,CGGGTCAG,0.28
12,ATCCTAAT,0.0542
13,ACTAACCG,0.144
14,GAACCTCA,0.189
15,CCGTTATA,0.103
16,ACGGTACT,0.0886
17,TAGACATA,0.0776
18,ACCCTTTA,0.415
19,CGTCACAA,-0.0229
20,AACAGTCT,-0.14
21,GGGGGTTA,0.0334
22,ACCCTGAA,0.399
23,GTACTGAA,0.317
24,AACAGCAA,-0.0172
25,ATGGCCAG,0.268

row,Sequence,PBM E-score
1,ACCTCTAC,0.259
2,CGTAACGA,-0.081
3,ATATCTCC,-0.149
4,AGGACCAG,-0.0376
5,GGGGGTCA,-0.132
6,AAGGTACC,0.445
7,ACTGGGAG,-0.25
8,AGAAACCG,0.0611
9,AATCAAAG,0.0185
10,CGCGGTTA,0.452
11,GCGACACC,0.0184
12,CAACCCCA,0.42
13,ATGTAACC,0.395
14,CAAACCTA,0.166
15,AAAACCAC,0.197
16,ACGGGTAG,0.255
17,ACCTTGGG,0.327
18,ACTAGAGG,-0.0174
19,ACTAACCA,0.282
20,AGAGTCAG,-0.145
21,GCGGTACC,0.418
22,AGGTAACG,0.19
23,AAACCTTG,0.0789
24,CGCTAGCC,-0.373
25,CCGCGCGA,0.124

row,Sequence,PBM E-score
1,AAGGTAGC,0.307
2,ACTTTAGC,-0.16
3,GGGAAACC,0.324
4,CACTACCA,0.22
5,AAAAGTCG,-0.033
6,ACACTTTC,-0.104
7,CGGGGGTC,-0.0576
8,TGTGTTAA,0.0894
9,ACCTTAAC,0.358
10,AGCGTAAC,0.199
11,GGTTACCA,0.468
12,ACCCGAAT,0.254
13,ACTAACCT,0.318
14,AGATAACT,-0.118
15,GCCACAAC,0.212
16,ACTGTCGA,-0.0508
17,AACGTTAC,0.111
18,AGACGGGC,-0.112
19,GAGGGTAC,0.374
20,ACCCTGGA,0.161
21,CCCTACGC,-0.17
22,ACCCTTAT,0.404
